Targets with a hit are over-represented here; the source holds about 7,900 in all. About 0.6% of all pairs of compound and target were hits. Unmarked numbers belong to inactive results.
Assays:
Test in all cases: log2 fold change, soluble protein after heating vs DMSO (PISA); higher = thermal stabilisation; K562 cells, 10 uM, 30 min; active = over 0.2 and 3.5 SD of the protein, either way, in both replicates (recomputed)
[1] = compound: CS(=O)(=O)c1ccc(-c2cnc(N)c(C(=O)Nc3ccccc3)n2)cc1
How it was run: (§1)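 Aliquots of K562 cells (2×10^6 cells/mL) treated with 10 μM compound for 30 min were heated for 3 min over 48°C-58°C. After pooling and extraction in PBS with 0.5% NP-40 at 4°C, soluble protein from a 21,000xg, 90 min spin was quantified by TMTpro 16plex LC-MS/MS with channel sums equalised. Thermal stability is expressed against control samples, from duplicates, as a log2 fold change.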

crizotinib = compound: C[C@@H](Oc1cc(-c2cnn(C3CCNCC3)c2)cnc1N)c1c(Cl)ccc(F)c1Cl [crizotinib]
How it was run: as §1

[2] = compound: C[C@@H]1COCCN1C2=NC(=NC(=C2)C3(CC3)S(=O)(=O)C)C4=C5C=CNC5=CC=C4
How it was run: as §1

[3] = compound: C[C@H](C1=CC=C(C=C1)C(=O)NC2=C3C=CNC3=NC=C2)N
How it was run: as §1

duvelisib = compound: C[C@H](Nc1ncnc2nc[nH]c12)c1cc2cccc(Cl)c2c(=O)n1-c1ccccc1 [duvelisib]
How it was run: as §1

gandotinib = compound: Cc1cc(Nc2cc(CN3CCOCC3)c3nc(C)c(Cc4ccc(Cl)cc4F)n3n2)n[nH]1 [gandotinib]
How it was run: as §1

tozasertib = compound: Cc1cc(Nc2cc(N3CCN(C)CC3)nc(Sc3ccc(NC(=O)C4CC4)cc3)n2)n[nH]1 [tozasertib]
How it was run: as §1

[4] = compound: Cc1cc(SCc2sc(-c3ccc(C(F)(F)F)cc3)nc2C)ccc1OCC(=O)O
How it was run: as §1

doramapimod = compound: Cc1ccc(-n2nc(C(C)(C)C)cc2NC(=O)Nc2ccc(OCCN3CCOCC3)c3ccccc23)cc1 [doramapimod]
How it was run: as §1

ispinesib = compound: Cc1ccc(C(=O)N(CCCN)[C@@H](c2nc3cc(Cl)ccc3c(=O)n2Cc2ccccc2)C(C)C)cc1 [ispinesib]
How it was run: as §1

Chain of UniProt Q8IUR7 (Q8IUR7 whole entry, looked up): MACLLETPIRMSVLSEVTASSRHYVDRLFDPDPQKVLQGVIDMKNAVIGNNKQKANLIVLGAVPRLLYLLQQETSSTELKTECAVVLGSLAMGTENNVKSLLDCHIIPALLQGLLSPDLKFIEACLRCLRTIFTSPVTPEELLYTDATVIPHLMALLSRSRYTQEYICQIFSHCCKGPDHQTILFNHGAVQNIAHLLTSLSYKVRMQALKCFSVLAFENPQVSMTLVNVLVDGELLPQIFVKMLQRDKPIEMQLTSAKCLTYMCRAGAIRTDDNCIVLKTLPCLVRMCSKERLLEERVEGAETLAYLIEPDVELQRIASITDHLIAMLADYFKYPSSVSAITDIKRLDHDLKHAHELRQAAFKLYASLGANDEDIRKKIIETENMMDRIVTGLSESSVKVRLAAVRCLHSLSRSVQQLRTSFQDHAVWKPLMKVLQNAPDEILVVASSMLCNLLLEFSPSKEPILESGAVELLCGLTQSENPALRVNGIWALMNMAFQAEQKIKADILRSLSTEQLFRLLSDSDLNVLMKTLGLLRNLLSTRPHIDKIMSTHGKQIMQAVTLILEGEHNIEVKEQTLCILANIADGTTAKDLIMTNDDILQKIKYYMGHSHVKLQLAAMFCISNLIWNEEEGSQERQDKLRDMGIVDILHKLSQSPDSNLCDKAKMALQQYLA
Chain of UniProt P21283 (P21283 whole entry, looked up): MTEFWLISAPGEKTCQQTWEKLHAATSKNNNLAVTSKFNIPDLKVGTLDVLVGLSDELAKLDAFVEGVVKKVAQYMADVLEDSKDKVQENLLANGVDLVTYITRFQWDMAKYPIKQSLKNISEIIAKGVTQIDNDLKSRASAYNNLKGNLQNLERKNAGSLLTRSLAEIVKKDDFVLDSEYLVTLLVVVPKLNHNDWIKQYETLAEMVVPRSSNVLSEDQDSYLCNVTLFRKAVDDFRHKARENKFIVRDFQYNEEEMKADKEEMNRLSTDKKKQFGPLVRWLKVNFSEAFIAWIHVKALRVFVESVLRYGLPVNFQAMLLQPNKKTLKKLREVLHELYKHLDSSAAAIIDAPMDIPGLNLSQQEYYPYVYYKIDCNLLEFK
Chain of UniProt Q9NWB6 (Q9NWB6 whole entry, looked up): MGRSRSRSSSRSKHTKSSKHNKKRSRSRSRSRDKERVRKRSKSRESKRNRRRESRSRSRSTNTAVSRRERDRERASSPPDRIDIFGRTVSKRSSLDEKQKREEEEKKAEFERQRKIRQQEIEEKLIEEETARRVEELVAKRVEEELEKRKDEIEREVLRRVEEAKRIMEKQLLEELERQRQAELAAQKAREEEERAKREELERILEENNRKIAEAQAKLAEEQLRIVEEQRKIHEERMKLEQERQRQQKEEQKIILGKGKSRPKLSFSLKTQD
Chain of UniProt O00116 (O00116 whole entry, looked up): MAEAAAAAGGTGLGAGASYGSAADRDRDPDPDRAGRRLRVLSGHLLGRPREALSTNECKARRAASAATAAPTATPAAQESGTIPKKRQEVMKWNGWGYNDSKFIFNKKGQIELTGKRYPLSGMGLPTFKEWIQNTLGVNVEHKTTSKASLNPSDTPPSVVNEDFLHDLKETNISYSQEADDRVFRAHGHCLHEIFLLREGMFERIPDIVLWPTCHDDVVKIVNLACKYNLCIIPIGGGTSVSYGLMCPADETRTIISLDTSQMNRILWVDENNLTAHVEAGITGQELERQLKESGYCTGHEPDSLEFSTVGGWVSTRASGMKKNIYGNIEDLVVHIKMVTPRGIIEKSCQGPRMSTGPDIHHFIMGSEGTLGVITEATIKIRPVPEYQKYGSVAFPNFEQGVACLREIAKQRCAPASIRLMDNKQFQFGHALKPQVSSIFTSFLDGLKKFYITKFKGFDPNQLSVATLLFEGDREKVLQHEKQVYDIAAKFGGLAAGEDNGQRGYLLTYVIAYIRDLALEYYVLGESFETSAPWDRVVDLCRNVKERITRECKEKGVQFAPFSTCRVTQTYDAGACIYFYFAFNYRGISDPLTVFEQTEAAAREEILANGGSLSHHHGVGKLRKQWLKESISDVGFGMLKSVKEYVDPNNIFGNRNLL
Chain of UniProt P42025 (P42025 whole entry, looked up): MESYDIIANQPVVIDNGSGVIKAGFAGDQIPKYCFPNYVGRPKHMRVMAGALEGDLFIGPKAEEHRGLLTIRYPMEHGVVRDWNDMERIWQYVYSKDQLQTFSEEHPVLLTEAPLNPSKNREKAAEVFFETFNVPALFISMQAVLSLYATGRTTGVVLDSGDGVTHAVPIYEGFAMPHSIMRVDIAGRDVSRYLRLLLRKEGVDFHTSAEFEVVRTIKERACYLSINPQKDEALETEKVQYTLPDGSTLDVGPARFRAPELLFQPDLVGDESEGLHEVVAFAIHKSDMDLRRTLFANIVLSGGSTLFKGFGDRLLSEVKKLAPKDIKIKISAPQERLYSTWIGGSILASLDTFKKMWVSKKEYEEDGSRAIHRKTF
Chain of UniProt Q9ULX6 (Q9ULX6 whole entry, looked up): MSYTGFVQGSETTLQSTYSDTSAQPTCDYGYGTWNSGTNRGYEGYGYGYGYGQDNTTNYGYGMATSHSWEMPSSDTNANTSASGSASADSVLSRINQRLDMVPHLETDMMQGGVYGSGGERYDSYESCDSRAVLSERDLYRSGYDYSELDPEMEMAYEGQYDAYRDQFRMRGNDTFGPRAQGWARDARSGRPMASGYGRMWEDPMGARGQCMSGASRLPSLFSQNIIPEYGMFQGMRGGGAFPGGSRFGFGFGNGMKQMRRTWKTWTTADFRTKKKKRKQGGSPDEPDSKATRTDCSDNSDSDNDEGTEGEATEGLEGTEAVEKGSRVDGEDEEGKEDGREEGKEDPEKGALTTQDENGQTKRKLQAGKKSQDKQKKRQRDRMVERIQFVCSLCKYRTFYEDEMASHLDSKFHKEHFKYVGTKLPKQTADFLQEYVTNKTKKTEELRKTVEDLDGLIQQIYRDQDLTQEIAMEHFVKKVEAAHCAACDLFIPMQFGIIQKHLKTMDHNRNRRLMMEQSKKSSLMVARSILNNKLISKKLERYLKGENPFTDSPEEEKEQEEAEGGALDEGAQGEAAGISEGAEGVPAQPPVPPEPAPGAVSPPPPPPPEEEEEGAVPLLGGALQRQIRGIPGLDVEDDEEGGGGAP
Chain of UniProt Q15904 (Q15904 whole entry, looked up): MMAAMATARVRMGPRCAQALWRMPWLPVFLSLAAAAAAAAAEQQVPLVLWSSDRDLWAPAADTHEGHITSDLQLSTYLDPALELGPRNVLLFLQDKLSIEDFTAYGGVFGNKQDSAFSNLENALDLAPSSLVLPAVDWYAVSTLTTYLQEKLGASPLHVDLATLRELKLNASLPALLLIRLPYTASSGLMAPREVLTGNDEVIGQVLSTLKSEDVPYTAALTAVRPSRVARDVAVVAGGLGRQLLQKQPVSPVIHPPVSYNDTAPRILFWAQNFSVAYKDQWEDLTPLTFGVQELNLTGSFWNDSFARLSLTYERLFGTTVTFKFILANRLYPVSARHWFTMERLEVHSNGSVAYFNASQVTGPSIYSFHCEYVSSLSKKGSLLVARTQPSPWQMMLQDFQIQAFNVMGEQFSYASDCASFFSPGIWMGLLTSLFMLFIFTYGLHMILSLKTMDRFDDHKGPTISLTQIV
Chain of UniProt Q8TDN6 (Q8TDN6 whole entry, looked up): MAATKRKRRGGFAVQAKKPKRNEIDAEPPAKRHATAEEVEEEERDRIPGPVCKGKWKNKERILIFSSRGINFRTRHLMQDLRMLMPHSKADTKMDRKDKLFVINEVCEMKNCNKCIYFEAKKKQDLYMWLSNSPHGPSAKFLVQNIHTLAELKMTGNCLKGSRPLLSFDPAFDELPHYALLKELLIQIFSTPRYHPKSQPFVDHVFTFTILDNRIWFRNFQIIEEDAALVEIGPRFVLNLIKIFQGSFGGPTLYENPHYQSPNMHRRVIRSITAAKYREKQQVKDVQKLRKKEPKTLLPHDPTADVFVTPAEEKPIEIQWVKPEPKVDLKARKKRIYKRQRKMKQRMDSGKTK
Chain of UniProt Q9P287 (Q9P287 whole entry, looked up): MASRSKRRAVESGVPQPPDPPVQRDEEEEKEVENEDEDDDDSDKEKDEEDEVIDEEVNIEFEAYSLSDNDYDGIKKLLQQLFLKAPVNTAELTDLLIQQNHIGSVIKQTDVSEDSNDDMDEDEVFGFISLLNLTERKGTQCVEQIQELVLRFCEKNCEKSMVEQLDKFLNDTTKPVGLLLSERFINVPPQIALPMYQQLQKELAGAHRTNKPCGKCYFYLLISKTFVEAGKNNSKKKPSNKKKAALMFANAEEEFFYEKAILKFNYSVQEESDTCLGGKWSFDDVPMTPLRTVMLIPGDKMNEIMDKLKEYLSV
Chain of UniProt Q96BI3 (Q96BI3 whole entry, looked up): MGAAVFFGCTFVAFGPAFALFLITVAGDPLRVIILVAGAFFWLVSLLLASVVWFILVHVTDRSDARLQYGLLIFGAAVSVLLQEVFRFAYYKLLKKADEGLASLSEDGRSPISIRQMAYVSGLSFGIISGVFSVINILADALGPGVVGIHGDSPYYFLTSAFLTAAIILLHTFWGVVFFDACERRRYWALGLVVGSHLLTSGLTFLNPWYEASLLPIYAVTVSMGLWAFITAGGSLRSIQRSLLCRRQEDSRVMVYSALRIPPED
Chain of UniProt Q96CW1 (Q96CW1 whole entry, looked up): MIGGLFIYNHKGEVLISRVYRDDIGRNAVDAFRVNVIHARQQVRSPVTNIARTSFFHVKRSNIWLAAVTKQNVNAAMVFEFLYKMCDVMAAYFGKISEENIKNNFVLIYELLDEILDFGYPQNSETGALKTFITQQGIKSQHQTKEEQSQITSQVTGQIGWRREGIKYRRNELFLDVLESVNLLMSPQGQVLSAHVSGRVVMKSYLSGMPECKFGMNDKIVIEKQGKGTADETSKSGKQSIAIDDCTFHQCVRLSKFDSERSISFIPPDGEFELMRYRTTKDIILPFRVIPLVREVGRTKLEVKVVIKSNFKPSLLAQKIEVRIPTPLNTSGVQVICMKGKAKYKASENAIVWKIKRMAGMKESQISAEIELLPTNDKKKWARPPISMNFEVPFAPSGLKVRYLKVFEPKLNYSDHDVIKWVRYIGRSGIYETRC
Chain of UniProt Q8WUW1 (Q8WUW1 whole entry, looked up): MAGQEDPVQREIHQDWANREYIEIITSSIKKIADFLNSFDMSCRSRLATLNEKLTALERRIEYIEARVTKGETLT

Target | log2 fold change [1] | log2 fold change (crizotinib) | log2 fold change [2] | log2 fold change [3] | log2 fold change (duvelisib) | log2 fold change (gandotinib) | log2 fold change (tozasertib) | log2 fold change [4] | log2 fold change (doramapimod) | log2 fold change (ispinesib)
ARGLU1 (UniProt Q9NWB6) | -0.038 | -0.008 | -0.039 | -0.344 | -0.011 | 0.212 | 0.037 | -0.027 | 0.047 | 0.242
BOP1 (UniProt Q14137) | -0.008 | 0.11 | -0.153 | 0.064 | -0.113 | 0.025 | 0.007 | 0.134 | -0.008 | -0.114
AGPAT5 (UniProt Q9NUQ2) | 0.035 | -0.117 | 0.151 | -0.014 | 0.065 | -0.09 | 0.002 | -0.029 | 0.001 | -0.145
ARMC8 (UniProt Q8IUR7) | 0.005 | 0.013 | 0.005 | -0.015 | 0.07 | -0.045 | 0.063 | 0.165 | 0.014 | 0.051
AKAP8L (UniProt Q9ULX6) | -0.036 | -0.049 | -0.066 | -0.1 | -0.03 | -0.007 | 0.039 | 0.092 | 0.047 | -0.102
APLP2 (UniProt Q06481) | 0 | 0.032 | -0.012 | -0.035 | 0.088 | 0.117 | 0.103 | -0.049 | 0.049 | 0.16
AGPS (UniProt O00116) | 0.016 | -0.038 | 0.048 | -0.053 | 0.099 | -0.047 | -0.005 | 0.19 | 0.018 | 0.015
ACTR1B (UniProt P42025) | 0 | -0.009 | 0.156 | 0.072 | 0.009 | -0.167 | 0.073 | -0.022 | 0 | 0.124
ARPP19 (UniProt P56211) | -0.017 | 0.059 | 0.006 | -0.106 | -0.082 | 0.019 | -0.031 | -0.106 | -0.037 | 0.048
AP2M1 (UniProt Q96CW1) | 0.018 | -0.066 | -0.04 | -0.193 | -0.036 | -0.002 | -0.09 | -0.007 | 0.029 | 0.044
ACSM3 (UniProt Q53FZ2) | -0.001 | -0.002 | 0.027 | -0.095 | -0.131 | -0.037 | -0.001 | 0.049 | 0.023 | 0.226
ADPRHL2 (UniProt Q9NX46) | 0.052 | 0.092 | 0.045 | -0.072 | 0.17 | 0.07 | -0.077 | 0.039 | -0.017 | 0.303 (active)
ANKRD29 (UniProt Q8N6D5) | 0.125 | 0.019 | 0.042 | -0.043 | 0.139 | 0.185 | -0.072 | 0.017 | 0.097 | -0.055
ATP12A isoform 2 (UniProt P54707) | 0.02 | 0.162 | 0.138 | -0.087 | 0.067 | -0.047 | -0.027 | -0.056 | -0.004 | 0.137
ARAF (UniProt P10398) | 0.012 | -0.093 | 0.059 | 0.112 | -0.009 | 0.039 | -0.074 | 0.081 | -0.035 | -0.051
ATP11A (UniProt P98196) | 0.017 | 0.042 | 0.032 | -0.103 | -0.025 | 0.027 | -0.017 | -0.055 | 0.018 | 0.092
ATP6AP1 (UniProt Q15904) | -0.006 | -0.134 | -0.161 | 0.146 | -0.056 | -0.03 | 0.028 | 0.055 | 0.045 | -0.317 (active)
ATP6V1C1 (UniProt P21283) | -0.05 | 0.1 | -0.05 | 0.14 | 0.049 | 0.033 | 0.116 | 0.041 | 0.015 | 0.122
AARSD1 isoform 3 (UniProt Q9BTE6) | 0.062 | 0.054 | 0.012 | 0.013 | -0.04 | -0.081 | 0.055 | 0.038 | -0.05 | 0.067
BRK1 isoform 2 (UniProt Q8WUW1) | -0.004 | 0.029 | 0.11 | -0.276 | 0.086 | -0.024 | -0.047 | -0.035 | -0.041 | 0.18
BZW1 isoform 3 (UniProt Q7L1Q6) | 0.007 | -0.426 | 0.007 | 0.051 | -0.03 | -0.189 | 0.054 | 0.181 | -0.008 | -0.209
BRIX1 (UniProt Q8TDN6) | -0.027 | -0.097 | -0.292 | 0.318 | -0.117 | 0.056 | 0.196 | 0.093 | 0.288 | 0.166
BCAP29 isoform 2 (UniProt Q9UHQ4) | -0.015 | -0.028 | 0.061 | -0.005 | -0.006 | 0.037 | -0.019 | -0.079 | -0.024 | -0.245 (active)
APOB (UniProt P04114) | 0.066 | -0.443 | 0.083 | -0.203 | 0.003 | -0.198 | -0.085 | 0.007 | -0.288 | -0.55 (active)
ARFIP1 isoform 2 (UniProt P53367) | -0.03 | -0.266 | 0.047 |  | 0.11 | -0.112 |  | 0.081 | 0.087 | 
AP4S1 (UniProt Q9Y587) | -0.027 | -0.028 | 0.065 | 0.133 | -0.122 |  |  | 0.013 | -0.088 | 
BAD (UniProt Q92934) | 0.171 | 0.076 | 0.076 | -0.036 | 0.081 | 0.018 |  | -0.033 | 0.003 | 0.025
AFDN isoform 1 (UniProt P55196) | 0.004 | 0.088 | 0.371 | 0.111 | 0.054 | 0.183 |  | 0.068 | 0.116 | 0.11
BCCIP isoform 2 (UniProt Q9P287) | -0.006 | -0.012 | 0 | 0.062 | 0.067 | -0.047 | 0 | 0.011 | -0.008 | 0.059
APH1A (UniProt Q96BI3) | 0.048 | -0.151 |  | 0.021 | 0.035 | -0.075 | 0.015 | -0.036 | 0.073 | 

Reference: the supplement of paper PMC10849652
